Inconclusive results are not listed. A call without a number means that no potency is given here. The source made the active and inactive calls. Unless noted, calls follow the shape of the dose curve; as a rule, active = well fitted curve in the direction sought with a large enough effect; inconclusive = small, poorly fitted or top-dose-only effect, or another doubt; inactive = no such curve, though single readings can be large; an effect the other way counts as inactive or inconclusive.
How the values were obtained:
[1] = biological target: Voltage-gated inwardly rectifying potassium channel KCNH2 (Homo sapiens) (UniProt Q12809); experiment: qHTS Assay for Small Molecule Inhibitors of the Human hERG Channel Activity (AID 588834); settings: U2OS BacMam hERG, FluxOR thallium flux fluorescence; series mostly up to 46.1 µM;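 also: lower thallium flux fluorescence means stronger hERG block; nearly all actives have a fitted effect of over 50% in size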; also: potency is read from the fitted curve at half-maximal effect
Chain of Voltage-gated inwardly rectifying potassium channel KCNH2 (Homo sapiens) (Q12809 whole entry, looked up): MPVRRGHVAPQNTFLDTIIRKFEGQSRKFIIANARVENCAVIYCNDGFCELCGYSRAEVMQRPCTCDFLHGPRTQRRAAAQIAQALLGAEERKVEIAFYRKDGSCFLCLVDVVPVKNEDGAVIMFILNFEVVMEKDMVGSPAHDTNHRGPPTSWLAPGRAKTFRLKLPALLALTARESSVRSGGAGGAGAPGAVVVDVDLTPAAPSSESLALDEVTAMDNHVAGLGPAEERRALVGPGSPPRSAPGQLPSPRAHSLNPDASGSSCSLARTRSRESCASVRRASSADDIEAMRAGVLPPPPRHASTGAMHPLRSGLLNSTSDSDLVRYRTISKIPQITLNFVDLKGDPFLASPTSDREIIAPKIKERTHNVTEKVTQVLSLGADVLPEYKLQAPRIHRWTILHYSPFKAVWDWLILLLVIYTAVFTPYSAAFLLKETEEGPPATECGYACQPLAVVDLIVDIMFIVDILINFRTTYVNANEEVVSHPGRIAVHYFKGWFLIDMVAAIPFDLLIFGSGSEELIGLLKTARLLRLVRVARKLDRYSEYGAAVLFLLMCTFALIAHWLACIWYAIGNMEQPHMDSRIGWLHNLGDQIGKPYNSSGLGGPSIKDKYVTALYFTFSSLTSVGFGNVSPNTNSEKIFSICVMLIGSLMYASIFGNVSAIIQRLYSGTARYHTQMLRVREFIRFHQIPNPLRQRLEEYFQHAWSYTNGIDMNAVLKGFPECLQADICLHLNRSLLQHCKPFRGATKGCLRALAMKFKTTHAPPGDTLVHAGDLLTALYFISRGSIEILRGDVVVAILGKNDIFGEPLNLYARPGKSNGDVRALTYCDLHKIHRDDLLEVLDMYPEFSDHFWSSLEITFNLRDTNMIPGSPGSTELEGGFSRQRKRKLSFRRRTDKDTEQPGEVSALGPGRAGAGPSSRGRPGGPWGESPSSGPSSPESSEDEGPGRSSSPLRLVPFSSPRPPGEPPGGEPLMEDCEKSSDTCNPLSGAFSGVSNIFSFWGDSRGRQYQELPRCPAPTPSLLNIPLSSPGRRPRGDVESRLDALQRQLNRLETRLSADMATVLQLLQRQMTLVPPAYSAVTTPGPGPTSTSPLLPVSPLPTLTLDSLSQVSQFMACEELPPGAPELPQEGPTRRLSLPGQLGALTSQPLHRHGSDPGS
Method in brief: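 Step 1: BacMam hERG transduction of U2OS, 4 hrs RT. Step 2: overnight 37 °C, plate 2000 cells/well, 4 hr. Step 3: FluxOR load, compound 10 min, stimulate, read fluorescence.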

[2] = biological target: Glutaminase kidney isoform, mitochondrial (Homo sapiens) (UniProt O94925); experiment: qHTS for Inhibitors of Glutaminase (GLS): LOPAC Validation (AID 624146); settings: glutaminase enzyme activity inhibition; series mostly up to 46.1 µM; also: nearly all actives have a fitted effect of over 60% in size; also: potency is read from the fitted curve at half-maximal effect
Chain of Glutaminase kidney isoform, mitochondrial (Homo sapiens) (O94925 whole entry, looked up, canonical isoform): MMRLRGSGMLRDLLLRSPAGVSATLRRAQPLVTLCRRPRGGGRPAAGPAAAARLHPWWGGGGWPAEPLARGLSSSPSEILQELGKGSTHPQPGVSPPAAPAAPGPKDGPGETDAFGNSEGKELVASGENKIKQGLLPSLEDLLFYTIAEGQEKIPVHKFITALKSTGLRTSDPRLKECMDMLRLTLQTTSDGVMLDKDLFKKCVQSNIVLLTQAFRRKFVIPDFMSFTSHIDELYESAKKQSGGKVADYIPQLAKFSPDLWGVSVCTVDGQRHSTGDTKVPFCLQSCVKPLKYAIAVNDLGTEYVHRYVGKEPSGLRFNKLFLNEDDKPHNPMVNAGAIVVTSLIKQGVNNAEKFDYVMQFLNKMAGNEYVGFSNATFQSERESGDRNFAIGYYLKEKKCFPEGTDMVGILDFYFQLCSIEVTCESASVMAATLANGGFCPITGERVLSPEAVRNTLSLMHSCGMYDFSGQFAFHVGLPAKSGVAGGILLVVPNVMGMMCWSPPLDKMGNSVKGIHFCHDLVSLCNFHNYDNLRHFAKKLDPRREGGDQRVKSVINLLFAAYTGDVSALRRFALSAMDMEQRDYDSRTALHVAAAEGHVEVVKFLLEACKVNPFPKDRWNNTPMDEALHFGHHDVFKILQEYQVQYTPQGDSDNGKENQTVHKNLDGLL
Method in brief: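 Enzyme dispensed in phosphate buffer (45 mM, pH 8.2, 0.02% Tween-20), compounds pinned in, then 1 mM L-glutamine solution and the glutamate oxidase–HRP–Amplex Red mix added; fluorescence read immediately and again after 30 min at room temperature.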

[3] = qHTS of Trypanosoma Brucei Inhibitors: LOPAC Validation (AID 624147); settings: purified enzyme assay, luminescence, 45 min; series mostly up to 57.5 µM
Method in brief: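 Assay buffer: 50 mM TEA pH 7.2, 100 mM KCl, 10 mM MgCl2, 0.05% BSA, 0.01% Tween-20. Pyruvate kinase from T. brucei plus substrate met compound, then ADP (130 uM final). Luminescence was read post 45 min RT.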

[4] = biological target: Glucagon-like peptide 1 receptor (Homo sapiens) (UniProt P43220); experiment: qHTS of GLP-1 Receptor Agonists: LOPAC Validation (AID 624148); settings: GLP-1R agonist cell assay; series mostly up to 46.1 µM;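 also: luminescence from a luciferase reporter switched on by cAMP; higher luminescence signal means agonism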
Chain of Glucagon-like peptide 1 receptor (Homo sapiens) (P43220 whole entry, looked up): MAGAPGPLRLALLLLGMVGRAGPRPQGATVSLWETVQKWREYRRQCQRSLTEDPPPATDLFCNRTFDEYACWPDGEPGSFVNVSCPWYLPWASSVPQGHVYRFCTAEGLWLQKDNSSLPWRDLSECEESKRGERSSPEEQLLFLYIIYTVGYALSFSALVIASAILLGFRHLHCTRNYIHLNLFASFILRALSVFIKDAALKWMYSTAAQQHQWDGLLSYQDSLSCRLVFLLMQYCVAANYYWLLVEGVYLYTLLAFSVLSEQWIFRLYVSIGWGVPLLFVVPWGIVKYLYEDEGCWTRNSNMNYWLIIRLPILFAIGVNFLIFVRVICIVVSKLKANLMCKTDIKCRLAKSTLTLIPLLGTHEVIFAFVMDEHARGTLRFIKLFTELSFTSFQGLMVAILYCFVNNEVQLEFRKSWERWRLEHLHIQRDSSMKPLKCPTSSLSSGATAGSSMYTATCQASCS
Method in brief: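 Agonism scored as increased luciferase luminescence driven by cAMP in HEK293 clones carrying GLP-1R. Cells settled 12 hours, received compound for 4-6 hr at 37 deg C, 5% CO2, and were read after 12 min detection reagent at RT.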

[5] = biological target: Luciferin 4-monooxygenase (Photinus pyralis) (UniProt P08659); experiment: Biochemical firefly luciferase enzyme assay for NPC (AID 624030);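 also: purified P. pyralis luciferase at 10 nM with luciferin and ATP substrate; nearly all actives have a fitted effect of over 70% in size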; settings: purified P. pyralis luciferase, luminescence, 5 min; series mostly up to 58.6 µM
Chain of Luciferin 4-monooxygenase (Photinus pyralis) (P08659 whole entry, looked up): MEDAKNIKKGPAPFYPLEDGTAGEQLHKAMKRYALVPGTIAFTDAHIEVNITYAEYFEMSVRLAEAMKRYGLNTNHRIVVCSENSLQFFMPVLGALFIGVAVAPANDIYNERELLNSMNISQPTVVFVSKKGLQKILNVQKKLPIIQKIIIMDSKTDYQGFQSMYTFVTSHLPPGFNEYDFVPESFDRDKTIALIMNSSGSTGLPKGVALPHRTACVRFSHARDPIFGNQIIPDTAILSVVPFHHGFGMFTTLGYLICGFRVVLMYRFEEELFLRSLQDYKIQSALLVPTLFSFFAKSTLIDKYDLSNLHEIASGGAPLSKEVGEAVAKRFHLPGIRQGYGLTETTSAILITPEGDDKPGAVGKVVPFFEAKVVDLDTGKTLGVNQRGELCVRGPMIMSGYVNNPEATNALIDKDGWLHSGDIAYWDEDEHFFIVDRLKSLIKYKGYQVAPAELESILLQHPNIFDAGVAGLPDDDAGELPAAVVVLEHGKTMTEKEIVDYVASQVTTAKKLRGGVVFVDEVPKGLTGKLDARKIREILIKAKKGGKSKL
Method in brief: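 Direct inhibition of firefly luciferase enzyme (10 nM final, 50 mM Tris Acetate) assessed by luminescence within 5 minutes. Percent activity scaled between DMSO and PTC124 positive control, with concentration-effect curves classified by fit quality and response.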

[6] = S16 Schwann cell viability assay (CellTiter-Glo assay) (AID 624031); settings: S16 rat Schwann cells viability, 24 h; series mostly up to 57.5 µM;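 also: native untransfected S16 rat Schwann cells; cellular ATP luminescence as a viability measure; nearly all actives have a fitted effect of over 70% in size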
Method in brief: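 Concentration-effect curves come from CellTiter-Glo luminescence of S16 rat Schwann cells after 24 h compound exposure. Each reading was normalized to DMSO wells (0%) and wells without cells, and curves were ranked by r2 and response magnitude.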

[7] = S16 Schwann cell PMP22 intronic element firefly luciferase assay (AID 624032); settings: S16 rat Schwann cells, PMP22 element FLuc, 24 h; series mostly up to 57.5 µM; also: nearly all actives have a fitted effect of over 30% in size
Method in brief: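 Luciferase reporter of PMP22 intronic-element expression in stably transfected S16 rat Schwann cells, read by ONE-Glo luminescence after 24 h compound exposure at 37 C. Activity scaled between DMSO (0%) and positive-control PTC124; concentration-effect curves quality-classified.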

[8] = S16 Schwann cell PMP22 intronic element beta-lactamase assay (AID 624044; calls by dose curve; also: nearly all actives have a fitted effect of over 15% in size); settings: S16 rat Schwann cells, PMP22 element beta-lactamase FRET, 24 h; series mostly up to 38.3 µM
Method in brief: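 Beta-lactamase reporter under a PMP22 intronic regulatory element in stable S16 rat Schwann cells; 24 h compound exposure. 460 nm blue signal normalized between DMSO (0%) and potassium clavulanate, with 535 nm FRET tracking viability; curves classed by r2 and response.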

With `CC(C)(C)c1o[nH]c(=O)c1CC(N)C(=O)O` (centres undefined) the Potency [1] was “inactive”, the Potency [2] was “inactive” and the Potency [3] was “inactive”. The outcome [4] was “inactive”.

For `CN1CCC(c2c[nH]c3ccc(O)cc23)CC1`, the Potency [1] was 2 µM (active), the Potency [2] was 1.26 µM (active) and the Potency [3] was “inactive”. For the same molecule, the outcome [4] was “inactive”.

With `NC(C(=O)O)c1cc(=O)[nH]o1` (centres undefined) the Potency [1] was “inactive”, the Potency [2] was “inactive” and the Potency [3] was “inactive”. For the same molecule, the outcome [4] was “inactive”.

For `CCCn1c(C)c(C(=O)c2ccc3ccccc3c2)c2ccccc21`, the Potency [1] was 6.31 µM (active), the Potency [2] was “inactive” and the Potency [3] was “inactive”. The outcome [4] was “inactive”.

For `CC(N)c1cccc(Cl)c1Cl` (centres undefined), the Potency [1] was “inactive”, the Potency [2] was “inactive” and the Potency [3] was “inactive”. For the same molecule, the outcome [4] was “inactive”.

With `C=CCN1C[C@@H](C)N([C@H](c2ccc(C(=O)N(CC)CC)cc2)c2cccc(OC)c2)C[C@@H]1C` the Potency [1] was 4.47 µM (active), the Potency [2] was “inactive” and the Potency [3] was “inactive”. The outcome [4] was “inactive”.

For `CCCCCCC(C)(C)c1ccc([C@@H]2C[C@H](O)CC[C@H]2CCCO)c(O)c1`, the Potency [1] was 8.91 µM (active), the Potency [2] was “inactive” and the Potency [3] was “inactive”. For the same molecule, the outcome [4] was “inactive”.

In the case of `CCCN(CCC)CCc1c[nH]c2ccc(C(N)=O)cc12`, the Potency [1] was 6.31 µM (active), the Potency [2] was “inactive” and the Potency [3] was “inactive”. The outcome [4] was “inactive”.

With `CCCN(CCC)C1CCc2cccc(O)c2C1` (centres undefined) the Potency [1] was “inactive”, the Potency [2] was “inactive” and the Potency [3] was “inactive”. For the same molecule, the outcome [4] was “inactive”.

With `CCN(CCCl)Cc1ccccc1Br` the Potency [1] was “inactive”, the Potency [2] was “inactive” and the Potency [3] was “inactive”. The outcome [4] was “inactive”.

In the case of `C[N+]1(C)CCN(c2ccccc2)CC1`, the Potency [1] was “inactive”, the Potency [2] was “inactive” and the Potency [3] was “inactive”. For the same molecule, the outcome [4] was “inactive”.

For `NC(=O)CI`, the Potency [1] was “inactive”, the Potency [2] was “inactive” and the outcome [4] was “inactive”.

In the case of `N[C@@H](CCl)C(=O)O`, the Potency [1] was “inactive”, the Potency [2] was “inactive” and the Potency [3] was “inactive”. The outcome [4] was “inactive”.

For `CCCn1c(=O)c2[nH]c(C3CCCC3)nc2n(CCCOC(=O)c2ccc(S(=O)(=O)F)cc2)c1=O`, the Potency [1] was 14.1 µM (active), the Potency [2] was “inactive” and the outcome [4] was “inactive”.

With `NC(CCCCCP(=O)(O)O)C(=O)O` (centres undefined) the Potency [1] was “inactive”, the Potency [2] was “inactive” and the outcome [4] was “inactive”.

For `c1cc2c(c(NC3=NCCN3)c1)CCCC2`, the Potency [5] was “inactive”, the Potency [6] was “inactive” and the Potency [7] was “inactive”. For the same molecule, the Potency [8] was “inactive”.

For `O=P(O)(O)C(Cl)(Cl)P(=O)(O)O`, the Potency [5] was “inactive”, the Potency [6] was “inactive” and the Potency [7] was “inactive”. The Potency [8] was “inactive”.

With `C=CCN1CC[C@]23c4c5ccc(O)c4O[C@H]2/C(=N/NC(=O)c2ccccc2)CC[C@@]3(O)[C@H]1C5` the Potency [1] was 3.16 µM (active), the Potency [2] was 14.1 µM (active) and the outcome [4] was “inactive”.

With `CC(=O)c1c(O)c(C)c(O)c(Cc2c(O)c3c(c(C(=O)/C=C/c4ccccc4)c2O)OC(C)(C)C=C3)c1O` the Potency [1] was “inactive”, the Potency [3] was “inactive” and the outcome [4] was “inactive”.

In the case of `N[C@@H](Cn1oc(=O)[nH]c1=O)C(=O)O`, the Potency [1] was “inactive”, the Potency [2] was “inactive” and the outcome [4] was “inactive”.
